We go through eight molecules from PubChem BioAssay.

Experiment [1] deals with Wnt5a (protein binding on small-molecule microarray). Kind of experiment: Wnt5a binders on small-molecule microarray, primary screen, biophysical, 635/667 nm fluorescence (AID 1142).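 Further: fluorescence read at 667 nm with signal to noise per printed feature.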 Particulars: 635 nm fluorescence, higher = more signal.
The nature of experiment [2]: cell viability in Huh7 cells, primary screen, cytotoxicity control for HCV replication inhibitor project, CellTiter-Glo luminescence, basal, 48 h (AID 1143).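 Further: Huh7 hepatoma cells carrying a hepatitis C replication reporter with no stimulus; test concentration not given here.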 Particulars: Huh7 HCV replicon, higher = more signal, called active from +8 up or from −8 down.
The nature of experiment [3]: P. aeruginosa biofilm formation inhibitors, primary screen, PAO1 strain, BacTiter-Glo luminescence, LB-PBS (AID 1144). Particulars: 12 h, higher = more signal.
The nature of experiment [4]: CREB reporter modulators without forskolin, primary screen, cell-based, PC12, CRE-LacZ reporter, unstimulated (AID 1145). Particulars: no forskolin, luminescence, 4.5 h, higher = more signal, called active from +8 up or from −8 down.
Experiment [5] can be described thus: CREB reporter modulators under forskolin, primary screen, cell-based, PC12, CRE-LacZ reporter, forskolin-stimulated (AID 1146).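 Further: PC12 cells with 6xCRE LacZ reporter stimulated by forskolin 10 µM; beta-galactosidase reporter signal reflecting CREB driven transcription.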 Particulars: luminescence, 4.5 h, higher = more signal, called active from +8 up or from −8 down.
Experiment [6] has as its target Streptavidin (Streptomyces avidinii) (UniProt P22629). Kind of experiment: streptavidin binders on small-molecule microarray, primary screen, artefact control for SMM compound annotation, biophysical, 635/667 nm fluorescence (AID 1147).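 Further: signal reflects streptavidin binding to arrayed compounds as a control protein.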 Particulars: streptavidin binding, higher = more signal.
Experiment [7] in a line: small-molecule binders of probe aInhba, primary screen, biochemical, small-molecule microarray, 635/667 nm fluorescence (AID 1148).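 Further: score merges 667nm spot fluorescence with signal-to-noise for antibody binding to printed compounds.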 Particulars: higher = more signal.
The target in experiment [8] is Torsin-1A (Homo sapiens) (UniProt O14656). In words: torsin A binders from cell lysate, primary screen, small-molecule microarray, wild-type, 635/667 nm (AID 1149). Particulars: COS7 hTOR1A-WT lysate, 635 nm fluorescence, higher = more signal.
The target is the same in experiment [9]. Kind of experiment: small-molecule binders of mutant TOR1A in lysate, primary screen, cell lysate, small-molecule microarray, COS7 lysate, 635/667 nm fluorescence (AID 1150).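 Further: score pools 667 nm emission and signal to noise measuring lysate protein binding.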 Particulars: COS7 hTOR1A mutant lysate, 635 nm fluorescence, higher = more signal.
Experiment [10] relates to Sonic hedgehog protein (Shh). Kind of experiment: small-molecule binders of Shh protein, primary screen, biochemical, small-molecule microarray, 635/667 nm fluorescence (AID 1151).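 Further: Shh protein binding to compounds spotted on small-molecule microarray slides; score combines spot fluorescence intensity with signal-to-noise across triplicate slides.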 Particulars: small-molecule microarray binding, 635 nm fluorescence; higher = more signal.
The nature of experiment [11]: E. coli DRC41 culture turbidity changes, primary screen, E. coli filamentation inducer project, strain DRC41, OD650, 48 h (AID 1152).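 Further: E. coli MC1000 strain DRC41 lacking acrAB efflux pump and sulA.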 Particulars: E. coli DRC41 (acrAB sulA), higher = more signal, called active from +8 up or from −8 down.
Experiment [12] can be described thus: small-molecule binders of probe aLefty1, primary screen, biochemical, small-molecule microarray, 635/667 nm fluorescence (AID 1153).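 Further: score merges spot fluorescence with signal-to-noise ratio from the scanned slide images.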 Particulars: higher = more signal.
Experiment [13] in a line: PSAC antagonists in infected red cells, primary screen, cell-based, P. falciparum Indochina, OD700, 1 h (AID 1154). Particulars: P. falciparum Indochina infected RBC osmotic lysis, higher = more signal, called active from +8 up or from −8 down.
Experiment [14] can be described thus: PSAC antagonists in infected red cells, primary screen, cell-based, P. falciparum Indochina, OD700, 2 h (AID 1155).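 Further: lysis reports solute entry through the parasite surface anion channel PSAC; channel blockers reduce lysis of infected cells.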 Particulars: P. falciparum Indochina infected erythrocytes, osmotic lysis OD700; higher = more signal, called active from +8 up or from −8 down.
A short description of experiment [15]: osmotic lysis modulators in infected erythrocytes, primary screen, PSAC antagonist project, cell-based, P. falciparum Indochina, OD700, 3 h (AID 1156). Particulars: higher = more signal, called active from +8 up or from −8 down.
A short description of experiment [16]: PSAC antagonists in infected red cells, primary screen, cell-based, P. falciparum Indochina, OD700, 18 h (AID 1157). Particulars: P. falciparum Indochina infected erythrocytes, osmotic lysis OD700, 18 h; higher = more signal, called active from +8 up or from −8 down.
Experiment [17] in a line: modulators of S6 phosphorylation in cells, primary screen, cell-based, A549, cytoblot, luminescence, serum-stimulated (AID 1158).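 Further: serum-stimulated A549 lung adenocarcinoma cells; signal is phosphorylated S6 detected by cytoblot immunostaining with HRP secondary.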 Particulars: A549 phospho-S6 cytoblot, 5 h, higher = more signal.
In experiment [18] the target is NADPH oxidase 2 (Homo sapiens) (UniProt P04839). Kind of experiment: NOX2-dependent H2O2 signal modulators, primary screen, NOX inhibitor project, cell-based, HEK293-NOX2, PMA-stimulated, Amplex Red fluorescence (AID 1159). Further: test concentration not given here. Particulars: 45 min, higher = more signal, called active from +8 up or from −8 down.
In experiment [19] the target is NADPH oxidase 4 (Homo sapiens) (UniProt Q9NPH5). Kind of experiment: NOX4-dependent H2O2 signal modulators, primary screen, NOX inhibitor project, cell-based, HEK293-NOX4, tetracycline-induced, Amplex Red fluorescence (AID 1160). Particulars: 45 min, higher = more signal, called active from +8 up or from −8 down.
Experiment [20] deals with NADPH oxidase 5 (Homo sapiens) (UniProt Q96PH1). Kind of experiment: NOX5-dependent H2O2 signal modulators, primary screen, NOX inhibitor project, cell-based, HEK293-NOX5, Amplex Red fluorescence (AID 1161). Particulars: HEK293-NOX5, ionomycin, 45 min, higher = more signal.

Structures are written as SMILES. Calls of active or inactive are those of the source. Unless noted, how the calls were made is not given here.

Sequence of NADPH oxidase 5 (Homo sapiens) (Q96PH1 whole entry, looked up): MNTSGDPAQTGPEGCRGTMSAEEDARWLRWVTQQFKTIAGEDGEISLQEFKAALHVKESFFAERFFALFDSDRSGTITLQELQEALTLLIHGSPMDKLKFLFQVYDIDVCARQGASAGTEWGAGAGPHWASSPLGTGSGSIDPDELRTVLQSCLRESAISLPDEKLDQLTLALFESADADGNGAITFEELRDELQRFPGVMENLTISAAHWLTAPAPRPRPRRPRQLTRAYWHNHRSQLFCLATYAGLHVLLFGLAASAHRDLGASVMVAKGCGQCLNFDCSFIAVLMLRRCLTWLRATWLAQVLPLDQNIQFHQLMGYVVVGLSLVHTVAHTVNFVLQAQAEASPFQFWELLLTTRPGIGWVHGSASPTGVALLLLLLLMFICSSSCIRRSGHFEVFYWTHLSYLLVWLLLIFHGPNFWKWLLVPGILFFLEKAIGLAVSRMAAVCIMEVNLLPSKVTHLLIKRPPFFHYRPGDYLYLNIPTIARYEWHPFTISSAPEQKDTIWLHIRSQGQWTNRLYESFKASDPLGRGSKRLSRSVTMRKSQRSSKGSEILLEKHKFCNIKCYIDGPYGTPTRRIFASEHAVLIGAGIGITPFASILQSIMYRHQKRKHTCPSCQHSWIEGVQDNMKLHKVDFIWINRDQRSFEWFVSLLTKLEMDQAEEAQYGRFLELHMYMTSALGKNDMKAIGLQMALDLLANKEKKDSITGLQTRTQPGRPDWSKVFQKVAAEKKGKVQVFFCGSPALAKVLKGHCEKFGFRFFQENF
Sequence of Streptavidin (Streptomyces avidinii) (P22629 whole entry, looked up): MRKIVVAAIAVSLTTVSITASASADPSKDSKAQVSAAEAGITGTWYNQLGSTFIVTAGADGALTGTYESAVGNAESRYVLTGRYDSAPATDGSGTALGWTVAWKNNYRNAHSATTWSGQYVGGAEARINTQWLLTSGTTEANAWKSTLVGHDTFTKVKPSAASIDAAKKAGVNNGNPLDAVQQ
Sequence of NADPH oxidase 2 (Homo sapiens) (P04839 whole entry, looked up): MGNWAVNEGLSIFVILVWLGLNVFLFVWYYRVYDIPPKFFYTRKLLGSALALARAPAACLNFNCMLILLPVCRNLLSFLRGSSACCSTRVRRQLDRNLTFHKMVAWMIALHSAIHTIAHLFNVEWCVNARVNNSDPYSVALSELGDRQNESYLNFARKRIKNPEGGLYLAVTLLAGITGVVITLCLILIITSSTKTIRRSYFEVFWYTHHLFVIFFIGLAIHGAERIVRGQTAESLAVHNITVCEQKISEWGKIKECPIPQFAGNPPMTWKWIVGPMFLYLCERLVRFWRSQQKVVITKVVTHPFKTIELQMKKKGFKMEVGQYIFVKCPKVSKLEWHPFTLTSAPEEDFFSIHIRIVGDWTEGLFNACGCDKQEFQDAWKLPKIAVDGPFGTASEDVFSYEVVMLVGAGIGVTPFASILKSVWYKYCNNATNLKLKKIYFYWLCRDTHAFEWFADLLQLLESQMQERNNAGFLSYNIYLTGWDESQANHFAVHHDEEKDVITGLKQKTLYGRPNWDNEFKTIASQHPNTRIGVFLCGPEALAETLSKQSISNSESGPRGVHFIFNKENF
Sequence of NADPH oxidase 4 (Homo sapiens) (Q9NPH5 whole entry, looked up): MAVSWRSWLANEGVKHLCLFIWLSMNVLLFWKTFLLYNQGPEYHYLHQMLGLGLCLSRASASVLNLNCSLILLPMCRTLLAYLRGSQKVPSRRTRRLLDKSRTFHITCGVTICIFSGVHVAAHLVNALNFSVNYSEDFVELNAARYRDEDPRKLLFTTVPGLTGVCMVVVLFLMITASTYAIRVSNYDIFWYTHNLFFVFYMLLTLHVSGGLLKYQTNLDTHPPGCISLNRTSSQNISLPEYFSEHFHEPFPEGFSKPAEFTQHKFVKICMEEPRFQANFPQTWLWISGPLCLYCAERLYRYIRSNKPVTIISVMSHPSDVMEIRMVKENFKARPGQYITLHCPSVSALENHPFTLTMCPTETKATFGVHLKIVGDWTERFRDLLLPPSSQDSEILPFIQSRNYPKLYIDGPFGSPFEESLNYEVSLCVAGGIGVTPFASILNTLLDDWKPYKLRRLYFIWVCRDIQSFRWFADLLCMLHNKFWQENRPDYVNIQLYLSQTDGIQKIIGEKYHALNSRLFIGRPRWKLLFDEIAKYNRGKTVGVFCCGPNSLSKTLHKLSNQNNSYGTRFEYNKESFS
Sequence of Torsin-1A (Homo sapiens) (O14656 whole entry, looked up): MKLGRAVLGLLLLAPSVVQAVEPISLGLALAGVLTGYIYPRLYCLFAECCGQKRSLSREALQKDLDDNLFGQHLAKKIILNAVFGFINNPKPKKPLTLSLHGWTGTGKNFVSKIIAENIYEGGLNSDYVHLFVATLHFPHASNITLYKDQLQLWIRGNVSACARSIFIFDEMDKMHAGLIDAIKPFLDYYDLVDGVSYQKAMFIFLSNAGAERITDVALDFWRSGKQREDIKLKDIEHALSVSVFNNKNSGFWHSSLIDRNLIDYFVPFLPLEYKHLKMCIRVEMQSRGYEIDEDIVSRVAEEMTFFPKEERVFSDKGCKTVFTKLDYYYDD

`O=C(N1CCOCC1)[C@@]1(Cc2ccccc2)COC(c2ccc(OCCCO)cc2)=N1`: the composite z-score in [1] is 0.242; in experiment [6], 0.647; in [7], 0.0422; with Torsin-1A (Homo sapiens) [8], 0.315; in the experiment with Torsin-1A (Homo sapiens) [9], 1.02; in experiment [10], -1.05. The composite z-score in experiment [12] is -0.132. The z-score in experiment [2] is -5.19 (inactive); in [3], -0.446 (inactive); in experiment [4] it was 0.484 (inactive); in experiment [5] it was -2.35 (inactive); in [11], 2.51 (inactive); in [13] it was 12 (active). For the same molecule, the z-score is 0.653 (inactive) in experiment [14]; 0.929 (inactive) in [15]; -0.269 (inactive) in [16]; 1.66 in experiment [17]; -2.33 (inactive) in experiment [18]; 0.642 (inactive) in experiment [19]. Moreover, in experiment [20], the z-score was -1.51.
With `CCCNC(=O)[C@@]1(c2ccc([N+](=O)[O-])cc2)CC(=O)N(C(C)C)[C@@H]1c1ccc(CO)cc1`, the composite z-score is -0.47 in experiment [1]; -1.07 in experiment [6]; -0.153 in experiment [7]; -2.12 with Torsin-1A (Homo sapiens) [8]; -0.42 in the experiment with Torsin-1A (Homo sapiens) [9]; -0.738 in [10]. In addition, the composite z-score in experiment [12] is -0.207. The z-score was -1.22 (inactive) in experiment [2]; 0.313 (inactive) in [3]; 0.558 (inactive) in [4]; 0.282 (inactive) in experiment [5]; -0.169 (inactive) in experiment [11]; 1.4 (inactive) in [13]. The z-score in [14] was -0.366 (inactive); in experiment [15], 1.18 (inactive); in experiment [16], 0.205 (inactive); in [17] it was 0.0662; in [18] it was -0.144 (inactive); in experiment [19], 0.069 (inactive). The z-score in experiment [20] is -1.85.
Take `O=C(NCC(O)CO)[C@@]1(CCS(=O)(=O)c2ccccc2)N=C(c2ccc(OCCCO)cc2)O[C@H]1c1ccccc1` (stereo not given in full): the composite z-score in experiment [1] is 0.274; in experiment [6] it was 1.4; in experiment [7], 0.212; with Torsin-1A (Homo sapiens) [8], 0.449; in the experiment with Torsin-1A (Homo sapiens) [9], 1.23; in experiment [10], -1.04. Further, in experiment [12], the composite z-score worked out at 0.419. The z-score was -3.75 (inactive) in experiment [2]; -0.513 (inactive) in experiment [3]; 0.675 (inactive) in experiment [4]; -1.04 (inactive) in experiment [5]; -0.295 (inactive) in experiment [11]; 25.6 (active) in experiment [13]. Also, the z-score in experiment [14] is 19.1 (active); in experiment [15], 2.38 (inactive); in experiment [16] it was 1.39 (inactive); in experiment [17], 1.07; in experiment [18] it was -0.356 (inactive); in [19], 1.47 (inactive). The molecule further showed a z-score in [20] of 1.33.
With `CCCN1C(=O)[C@@]2(c3ccc([N+](=O)[O-])cc3)CC(=O)N(CC34CC5CC(CC(C5)C3)C4)[C@@H]2c2ccc(CO)cc21`, the composite z-score in experiment [1] is -0.347; in experiment [6], -0.192; in [7], 0.0588; with Torsin-1A (Homo sapiens) [8] it was -1.21; in the experiment with Torsin-1A (Homo sapiens) [9], 0.019; in experiment [10] it was 0.102. Also, the composite z-score in experiment [12] was 0.334. For the same molecule, the z-score in experiment [2] was -0.0818 (inactive); in experiment [3], 0.312 (inactive); in experiment [4] it was 0.272 (inactive); in experiment [5] it was 1 (inactive); in [11], -0.803 (inactive); in experiment [13], 0.336 (inactive). In addition, the z-score in [14] is 0.0149 (inactive); in experiment [15], 0.519 (inactive); in [16], -0.312 (inactive); in experiment [17] it was -0.574; in experiment [18], 0.658 (inactive); in experiment [19], 0.148 (inactive). Also, the z-score in [20] turned out to be 0.631.
In the case of `COC(=O)C(CC#Cc1ccc2c(c1)[C@]1(C(=O)N2)[C@H](C(=O)N2CCc3cc(OC)c(OC)cc3C2)[C@H]2C(=O)O[C@H](c3ccccc3)[C@H](c3ccccc3)N2[C@@H]1c1ccccc1OCCO)C(=O)OC`, the composite z-score came to 0.345 in experiment [1]; 1 in experiment [6]; 0.0561 in [7]; 0.885 with Torsin-1A (Homo sapiens) [8]; 1.15 in the experiment with Torsin-1A (Homo sapiens) [9]; 1.99 in experiment [10]. Further, the composite z-score in experiment [12] came out at 0.0429. Also, the z-score is -2.91 (inactive) in experiment [2]; -0.375 (inactive) in [3]; -0.168 (inactive) in experiment [4]; 0.214 (inactive) in experiment [5]; 0.113 (inactive) in experiment [11]; 2.85 (inactive) in [13]. The z-score in [14] was 1.76 (inactive); in experiment [15], 0.848 (inactive); in [16] it was 1.08 (inactive); in experiment [17], -0.416; in experiment [18], 2.02 (inactive); in experiment [19], 0.405 (inactive). In experiment [20], this molecule returned a z-score of 1.9.
Take `COC(=O)[C@@]1(Cc2ccccc2)[C@H]2c3cc(C(=O)N(C)C)n(CCSC(=N)N)c3C[C@H]2CN1C(=O)c1ccccc1`: the composite z-score is -0.042 in experiment [1]; -0.405 in [6]; 0.0444 in [7]; -0.524 with Torsin-1A (Homo sapiens) [8]; -0.209 with Torsin-1A (Homo sapiens) [9]; -0.564 in [10]. This molecule yielded a composite z-score in [12] of 0.138. In addition, the z-score was 0.0619 (inactive) in [2]; -0.367 (inactive) in [3]; 0.583 (inactive) in [4]; 0.53 (inactive) in [5]; -0.817 (inactive) in experiment [11]; 0.929 (inactive) in experiment [13]. In addition, the z-score is 0.542 (inactive) in experiment [14]; 0.746 (inactive) in experiment [15]; 0.494 (inactive) in experiment [16]; -0.0307 in [17]; 0.251 (inactive) in experiment [18]; -0.357 (inactive) in experiment [19]. The molecule further showed a z-score in experiment [20] of -1.01.
On to `N#Cc1ccc(-c2cccc(=O)o2)cc1`, for which the composite z-score turned out to be 0.0017 in experiment [1]; 0.427 in experiment [6]; 0.085 in experiment [7]; 0.435 in the experiment with Torsin-1A (Homo sapiens) [8]; 0.0587 with Torsin-1A (Homo sapiens) [9]; 0.458 in [10]. The same molecule showed a composite z-score in experiment [12] of -0.0954. For the same molecule, the z-score in experiment [2] is 0.454 (inactive); in experiment [3] it was -0.131 (inactive); in experiment [4], -0.163 (inactive); in experiment [5] it was 0.648 (inactive); in [11], -0.729 (inactive); in [13], 3.14 (inactive). In addition, the z-score in [14] was 1.15 (inactive); in experiment [15], -0.598 (inactive); in experiment [16] it was 0.979 (inactive); in [17], -0.0905; in [18] it was 0.191 (inactive); in experiment [19], -1.72 (inactive). In experiment [20], this molecule came in with a z-score of 0.172.
Take `O=C(NC1CC1)[C@@H]1c2ccccc2C(=O)N(CC23CC4CC(CC(C4)C2)C3)[C@H]1c1ccc(CO)cc1`: the composite z-score in experiment [1] is 0.659; in experiment [6], 0.189; in experiment [7], 0.0697; with Torsin-1A (Homo sapiens) [8], 0.197; with Torsin-1A (Homo sapiens) [9], 0.833; in experiment [10], 1.88. In experiment [12], this molecule displayed a composite z-score of 0.284. Further, the z-score is -1.29 (inactive) in experiment [2]; -0.88 (inactive) in experiment [3]; 0.0026 (inactive) in [4]; -0.049 (inactive) in [5]; 0.268 (inactive) in [11]; 1.56 (inactive) in [13]. Further, the z-score is 0.464 (inactive) in experiment [14]; 1.48 (inactive) in experiment [15]; 0.181 (inactive) in [16]; 0.268 in experiment [17]; 0.507 (inactive) in experiment [18]; 0.157 (inactive) in [19]. In [20], the z-score is 0.412.
